# Assay results taken from PubChem BioAssay (NCATS).
# Inconclusive results are not listed. A call without a number means that no potency is given here. Active and inactive are the calls of the source. Calls come from the whole dose curve; as a rule, active = well fitted inhibition curve with a large enough effect; inconclusive = small, poorly fitted or top-dose-only effect; inactive = flat fitted curve, though single readings scatter.
# How the values were obtained:
# Test in all cases: qHTS profiling for inhibitors of Plasmodium falciparum proliferation (AID 504749); note: nearly all actives have a fitted effect of over 60% in size
# Details in all cases: P. falciparum in erythrocytes, SYBR Green DNA, 72 h; series mostly up to 28.7 µM
# [1] = test system: CP238
# In short: (§1)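 In a 72 h erythrocytic culture (37 C, humidified, 5% CO2) at 2.5% hematocrit and 0.3% starting parasitemia, compounds were tested; SYBR Green I in detergent lysis buffer stained parasite DNA overnight.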
# [2] = test system: CP252
# In short: as §1
# [3] = test system: CP256
# In short: as §1
# [4] = test system: CP262
# In short: as §1
# [5] = test system: CP268
# In short: as §1
# [6] = test system: CP269
# In short: as §1
# [7] = test system: CP305
# In short: as §1
# [8] = test system: CP315
# In short: as §1
# [9] = test system: CP325
# In short: as §1
# [10] = test system: CP215
# In short: as §1
# [11] = test system: CP217
# In short: as §1
# [12] = test system: CP247
# In short: as §1
# [13] = test system: CP250
# In short: as §1
# [14] = test system: CP265
# In short: as §1
# [15] = test system: CP266
# In short: as §1
# [16] = test system: CP291
# In short: as §1
# [17] = test system: CP297
# In short: as §1
# [18] = test system: CP237
# In short: as §1
# [19] = test system: CP260
# In short: as §1
# [20] = test system: CP286
# In short: as §1
# Potency is the fitted concentration of half-maximal effect.
Structure (SMILES),Potency [1],Potency [2],Potency [3],Potency [4],Potency [5],Potency [6],Potency [7],Potency [8],Potency [9],Potency [10],Potency [11],Potency [12],Potency [13],Potency [14],Potency [15],Potency [16],Potency [17],Potency [18],Potency [19],Potency [20]
CCCCC(CC)COC(=O)C(C#N)=C(c1ccccc1)c1ccccc1 (stereo unspecified),inactive,inactive,8.91 µM (active),inactive,inactive,inactive,inactive,inactive,inactive,,,,,,,,,,,
COc1ccc2cc([C@H](C)C(=O)O)ccc2c1,inactive,inactive,inactive,inactive,inactive,inactive,inactive,inactive,inactive,inactive,inactive,inactive,inactive,inactive,inactive,inactive,inactive,,,
CN(c1nccc(=O)[nH]1)C1CCN(c2nc3ccccc3n2Cc2ccc(F)cc2)CC1,inactive,inactive,inactive,inactive,inactive,,inactive,,,,,,inactive,inactive,,inactive,,inactive,inactive,inactive
N=C(N)c1ccc2cc(OC(=O)c3ccc(N=C(N)N)cc3)ccc2c1,,,,,,,4.78 µM (active),,,,,8.91 µM (active),inactive,,,,,7.08 µM (active),,4.47 µM (active)
O=C1CCc2ccc(OCCCCN3CCN(c4cccc(Cl)c4Cl)CC3)cc2N1,,,inactive,inactive,inactive,inactive,inactive,inactive,inactive,inactive,,,,inactive,inactive,inactive,inactive,14.1 µM (active),11.2 µM (active),
C[Se]CCC(N)C(=O)O (stereo unspecified),inactive,inactive,,inactive,inactive,inactive,inactive,inactive,inactive,,inactive,inactive,inactive,inactive,inactive,inactive,,inactive,inactive,inactive
O=C1c2ccccc2-c2n[nH]c3cccc1c23,inactive,inactive,inactive,inactive,inactive,inactive,inactive,inactive,inactive,,inactive,inactive,inactive,inactive,inactive,inactive,inactive,inactive,inactive,inactive
Nc1nc(Cl)nc2c1ncn2[C@H]1C[C@H](O)[C@@H](CO)O1,inactive,inactive,inactive,,,,,,,,inactive,inactive,inactive,inactive,,,,inactive,inactive,inactive
CC1=C(C)C(=O)C(C(CCCCCC(=O)O)c2ccccc2)=C(C)C1=O (stereo unspecified),inactive,,inactive,inactive,inactive,inactive,inactive,,inactive,,,3.98 µM (active),,inactive,inactive,inactive,,inactive,inactive,inactive
Cc1nc(Nc2ncc(C(=O)Nc3c(C)cccc3Cl)s2)cc(N2CCN(CCO)CC2)n1,inactive,,inactive,inactive,inactive,,inactive,inactive,inactive,,,,,inactive,,inactive,,,inactive,
CC(C)c1ccc2oc3nc(N)c(C(=O)O)cc3c(=O)c2c1,inactive,,inactive,inactive,inactive,inactive,inactive,inactive,inactive,inactive,,5.62 µM (active),,inactive,,inactive,inactive,inactive,,inactive
NNc1nncc2ccccc12,inactive,inactive,,inactive,,,,inactive,,,inactive,,,,inactive,inactive,inactive,,,
Cc1cc(C2CCCCC2)n(O)c(=O)c1,,3.55 µM (active),,,,5.73 µM (active),5.73 µM (active),2.28 µM (active),5.73 µM (active),1.02 µM (active),3.55 µM (active),,,,,,7.21 µM (active),,,
COCCCOc1ccnc(CS(=O)c2nc3ccccc3[nH]2)c1C (stereo unspecified),inactive,inactive,inactive,inactive,inactive,,inactive,inactive,inactive,inactive,inactive,,inactive,inactive,inactive,inactive,,,,inactive
Cc1c(C(=O)NN2CCCCC2)nn(-c2ccc(Cl)cc2Cl)c1-c1ccc(Cl)cc1,,,11.2 µM (active),inactive,,,,,,13.5 µM (active),11.2 µM (active),7.94 µM (active),,11.2 µM (active),,,19 µM (active),12.6 µM (active),,
